This note sets out measurements from PubChem BioAssay (NCI).

About 79,000 compounds went through this panel and 15% of them were active in at least one assay; those are over-represented in the sample as a whole. Values without a mark were called inactive. Activity calls are given as the source filed them. Cut-off read from the data, not from the text of the source: active = growth inhibition above about 70%; inactive = the rest.

One assay in a line: NCI Yeast Anticancer Drug Screen. Data for the cln2 rad14 strain (AID 165).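 Note: 0% = growth equal to vehicle treated cultures.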 The note with it: S. cerevisiae cln2 rad14 strain, at 50.0 µM (retest, dose inferred, filed as 5.0), stronger effect = higher value. In a few lines: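 Growth of compound-exposed yeast (cln2 rad14 genotype) measured and expressed as inhibition relative to vehicle.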
As for `CCCc1cc(C(=O)OCC)cc(CCC)c1O`, the growth inhibition is -29%.
In the case of `CC(C)[N+]([O-])(CCCNc1c2ccccc2nc2cccc([N+](=O)[O-])c12)C(C)C`, the growth inhibition is 99% (active).
On the same count and under the same terms, the same measure for `COc1cc2c3c(cccc3c1)C(=O)N(CCN(C)C)C2=O`: 3%; for `NC(=O)NN=C(CS)CS`: 9%; for `Cc1ccc(NC(=O)/C(Cl)=C(\Cl)C(=O)O)cc1C`: 99% (active).
Still for that read-out and setting: the same measure for `CCN(CC)CC[n+]1ccc2c(C)c3[nH]c4ccc(O)cc4c3c(C)c2c1`: 18%.
On to `CC(CC(C)(C)[N+](C)(C)C)[N+](C)(C)C` (stereo not drawn), for which the growth inhibition is 95% (active).
Regarding `COc1ccc(OC)c2cc3ccccc3cc12`, the growth inhibition was 51%.
Take `Nc1ncncc1C(C1=C(O)COC1=O)C1=C(O)COC1=O`: the growth inhibition is 0%.
`CSC1=NNC(SC)=NN1`: the growth inhibition is 99% (active).
Still for that read-out and setting: with `Cc1c(Cl)ccc2c1S(=O)(=O)c1cccc(Cl)c1-2` the figure was 28%.
In the case of `[O-][n+]1c2ccc(O)cc2nc2ccc(Cl)cc21`, the growth inhibition was 9%.
In the case of `COc1ccc2ccc3ccccc3c2c1C=O`, the growth inhibition is 16%.
Turning to `Nc1ccc2c(c1)C(=O)c1cccc(N)c1C2=O`, the growth inhibition was 77% (active).
Still for that read-out and setting: the same measure for `O=C(c1ccc(Cl)cc1Cl)C(Cl)Cl`: 98% (active).
Same read-out and setting: with `COc1cc(C(=O)/C=C/c2ccccc2O)ccc1O` the figure was 98% (active); with `O=Cc1cccc2ccc3ccccc3c12`, 2%.
On the same count and under the same terms, with `O=C(Nc1ccc(Cl)cc1)OCC#CCCl` the figure was 7%; with `Cn1ccnc1Oc1ccc(Cl)cc1`, -6%; with `c1ccc2c(c1)C(=NCCCN1CCCCCC1)c1cccn1-2`, -5%.
Regarding `C/C(=N\O)C1CC2C=C(C#N)C1N(Cc1ccccc1)C2` (stereo not drawn), the growth inhibition was 8%.
On to `O=[N+]([O-])C(=C(Sc1ccccc1)Sc1ccccc1)C(Cl)=C(Cl)Cl`, for which the growth inhibition was 33%.
The same measure, in the same setting: with `CCCCCCCCCC/C=C\C(=O)O` the figure was 73% (active); with `COc1ccc(N=C2C(=O)Nc3ccc(Br)cc32)cc1`, 37%; with `COc1ccccc1C(=O)OCC1CCCN2CCCCC12` (stereo not drawn), 8%.
On the same count and under the same terms, with `CC(C)(Br)C(=O)/C=C/c1ccc(Cl)c(Cl)c1` the figure was 28%.
On the same count and under the same terms, with `Nc1ccccc1CC(O)C(=O)O` (stereo not drawn) the figure was 14%.
Regarding `CC(=O)N/N=C/C(C)(C)C(C)(C)/C=N/NC(C)=O`, the growth inhibition was 20%.
Still for that read-out and setting: the same measure for `CN(C)c1nc2sc3c(c2c(=O)o1)CCCC3`: 13%; for `CC(C)OC(=O)Oc1ccccc1OC(=O)OC(C)C`: 55%.
Still for that read-out and setting: the same measure for `Cc1ccc(N)c(S)c1`: 63%; for `O=C(O)c1ccccc1NC(=S)c1ccccc1`: 54%; for `COC(=O)c1ccc(NCC2=CC(=O)C=CC2=O)cc1O`: 93% (active).
Same read-out and setting: with `NC(N)=N/N=C\c1c2ccccc2cc2ccccc12` the figure was 25%.
Turning to `COC(=O)CSSCc1ccc([N+](=O)[O-])cc1`, the growth inhibition is 89% (active).
The same measure, in the same setting: with `CCS(=O)(=O)c1ccc(/C=C/C=N/NC(=S)NCC(C)C)cc1` the figure was 9%.
Same read-out and setting: with `N#CC(C(=O)Nc1ccccc1)C1=C(Cl)C(=O)c2ccccc2C1=O` (stereo not drawn) the figure was 98% (active).
Still for that read-out and setting: the same measure for `C[C@H](CCC(=O)NN)[C@H]1CC[C@H]2[C@@H]3CC[C@@H]4C[C@H](O)CC[C@]4(C)[C@H]3CC[C@]12C`: 54%; for `CC[n+]1ccc2c(C)c3[nH]c4ccc(O)cc4c3c(C)c2c1`: 23%.

The same assay, now with this note: S. cerevisiae cln2 rad14 strain, at 50.0 µM, stronger effect = higher value.
As to `CCCc1cc(C(=O)OCC)cc(CCC)c1O`, the growth inhibition was 93.8% (active).
On the same count and under the same terms, with `CC(C)[N+]([O-])(CCCNc1c2ccccc2nc2cccc([N+](=O)[O-])c12)C(C)C` the figure was 96% (active).
In the case of `COc1cc2c3c(cccc3c1)C(=O)N(CCN(C)C)C2=O`, the growth inhibition was -5.5%.
Turning to `NC(=O)NN=C(CS)CS`, the growth inhibition was -11.9%.
The same measure, in the same setting: the same measure for `Cc1ccc(NC(=O)/C(Cl)=C(\Cl)C(=O)O)cc1C`: 72% (active).
Still for that read-out and setting: the same measure for `CCN(CC)CC[n+]1ccc2c(C)c3[nH]c4ccc(O)cc4c3c(C)c2c1`: -21.6%.
`CC(CC(C)(C)[N+](C)(C)C)[N+](C)(C)C` (stereo not drawn): the growth inhibition is 90.8% (active).
Same read-out and setting: with `COc1ccc(OC)c2cc3ccccc3cc12` the figure was 39.6%.
With `Nc1ncncc1C(C1=C(O)COC1=O)C1=C(O)COC1=O`, the growth inhibition was 35.1%.
For the molecule `CSC1=NNC(SC)=NN1`, the growth inhibition was 30.9%.
Same read-out and setting: the same measure for `Cc1c(Cl)ccc2c1S(=O)(=O)c1cccc(Cl)c1-2`: 0.75%.
On the same count and under the same terms, the same measure for `[O-][n+]1c2ccc(O)cc2nc2ccc(Cl)cc21`: 43.1%; for `COc1ccc2ccc3ccccc3c2c1C=O`: 17.6%; for `Nc1ccc2c(c1)C(=O)c1cccc(N)c1C2=O`: 54.6%.
Same read-out and setting: the same measure for `O=C(c1ccc(Cl)cc1Cl)C(Cl)Cl`: 53.6%.
`COc1cc(C(=O)/C=C/c2ccccc2O)ccc1O`: the growth inhibition was 92.8% (active).
Same read-out and setting: with `O=Cc1cccc2ccc3ccccc3c12` the figure was 98.7% (active); with `O=C(Nc1ccc(Cl)cc1)OCC#CCCl`, -19.2%.
The same measure, in the same setting: with `Cn1ccnc1Oc1ccc(Cl)cc1` the figure was -55.4%; with `c1ccc2c(c1)C(=NCCCN1CCCCCC1)c1cccn1-2`, 61.4%.
For the molecule `C/C(=N\O)C1CC2C=C(C#N)C1N(Cc1ccccc1)C2` (stereo not drawn), the growth inhibition was 11.3%.
The same measure, in the same setting: the same measure for `O=[N+]([O-])C(=C(Sc1ccccc1)Sc1ccccc1)C(Cl)=C(Cl)Cl`: 32.8%.
As for `CCCCCCCCCC/C=C\C(=O)O`, the growth inhibition was 46.5%.
Turning to `COc1ccc(N=C2C(=O)Nc3ccc(Br)cc32)cc1`, the growth inhibition is -7.9%.
For the molecule `COc1ccccc1C(=O)OCC1CCCN2CCCCC12` (stereo not drawn), the growth inhibition was 90.9% (active).
As to `CC(C)(Br)C(=O)/C=C/c1ccc(Cl)c(Cl)c1`, the growth inhibition is 52%.
The same measure, in the same setting: with `Nc1ccccc1CC(O)C(=O)O` (stereo not drawn) the figure was 13.6%; with `CC(=O)N/N=C/C(C)(C)C(C)(C)/C=N/NC(C)=O`, 5.8%; with `CN(C)c1nc2sc3c(c2c(=O)o1)CCCC3`, -6.65%.
Still for that read-out and setting: the same measure for `CC(C)OC(=O)Oc1ccccc1OC(=O)OC(C)C`: 23.2%; for `Cc1ccc(N)c(S)c1`: -1.5%.
In the case of `O=C(O)c1ccccc1NC(=S)c1ccccc1`, the growth inhibition was 1%.
`COC(=O)c1ccc(NCC2=CC(=O)C=CC2=O)cc1O`: the growth inhibition is 89.9% (active).
Take `NC(N)=N/N=C\c1c2ccccc2cc2ccccc12`: the growth inhibition was 1.85%.
Regarding `COC(=O)CSSCc1ccc([N+](=O)[O-])cc1`, the growth inhibition is 93.6% (active).
The same measure, in the same setting: with `CCS(=O)(=O)c1ccc(/C=C/C=N/NC(=S)NCC(C)C)cc1` the figure was -67.3%.
The same measure, in the same setting: the same measure for `N#CC(C(=O)Nc1ccccc1)C1=C(Cl)C(=O)c2ccccc2C1=O` (stereo not drawn): 91.8% (active); for `C[C@H](CCC(=O)NN)[C@H]1CC[C@H]2[C@@H]3CC[C@@H]4C[C@H](O)CC[C@]4(C)[C@H]3CC[C@]12C`: 54.4%.
With `CC[n+]1ccc2c(C)c3[nH]c4ccc(O)cc4c3c(C)c2c1`, the growth inhibition is 9.35%.
